According to PubChem BioAssay (EPA / NIEHS):
Results filed as inconclusive are left out. Activity calls are given as the source filed them. Rule for the calls, unless noted: active = hit-call score of the fitted dose curve at least 0.9, where 1 is the maximum; inactive = score below 0.9.

Assays:
[1] = target: Aryl hydrocarbon receptor (Homo sapiens) (UniProt P35869); experiment: ATG_Ahr_CIS: Attagene CIS-FACTORIAL HepG2 Assay for human Aryl Hydrocarbon Receptor (Ahr) (AID 2282930); conditions: HepG2 AhR cis-factorial reporter transcription; actives raise or lower the signal
Summary of the method: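 HepG2, transient MRTU (cis) transfection, 24 h exposure. RNA → cDNA → PCR → 6-FAM primer extension → HpaI 2 h 37 C → CE. Fit: bidirectional, DMSO baseline.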

[2] = ATG_AP_1_CIS: Attagene CIS-FACTORIAL HepG2 Assay for human Activator Protein 1 (AP-1) (AID 2282931); conditions: HepG2 Attagene cis-factorial AP-1 reporter mRNA; actives raise or lower the signal
Summary of the method: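 Multiplexed HepG2 reporter assay, 24 h dosing. mRNA induction detected by RT-PCR plus capillary electrophoresis. Activity fitted in both directions against DMSO.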

[3] = ATG_BRE_CIS: Attagene CIS-FACTORIAL HepG2 Assay for human Bone Morphogenetic Protein (BMP) Response Element (BRE) (AID 2282933); conditions: HepG2 BMP response element reporter, Attagene transcription factor profiling; actives raise or lower the signal
Summary of the method: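 Gain- or loss-of-signal was derived by bidirectional fitting against DMSO controls. The signal came from reporter mRNA, measured by RT-PCR and capillary electrophoresis, in HepG2 cells transiently carrying multiple reporter units and dosed for 24 h.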

[4] = ATG_GLI_CIS: Attagene CIS-FACTORIAL HepG2 Assay for human Zinc Finger Protein GLI1 (AID 2282945); conditions: HepG2, Attagene cis-factorial reporter mRNA, GLI element; actives raise or lower the signal
Summary of the method: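 Bidirectional curve fits relative to DMSO, using reporter mRNA levels from RT-PCR plus capillary electrophoresis. Cells were HepG2 transiently carrying cis-regulated reporter constructs, harvested 24 h after dosing.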

[5] = target: Paired box protein Pax-6 (Homo sapiens) (UniProt P26367); experiment: ATG_Pax6_CIS: Attagene CIS-FACTORIAL HepG2 Assay for human Paired Box 6 (PAX6) (AID 2282956); conditions: HepG2 CIS-FACTORIAL PAX6 reporter transcription, RNA readout; actives raise or lower the signal
Summary of the method: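 Multiplexed cis-reporter HepG2 system; 24 h treatment; reporter mRNA read by RT-PCR/CE fluorescence; bidirectional fit vs DMSO.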

[6] = ATG_RORE_CIS: Attagene CIS-FACTORIAL HepG2 Assay for human RAR-related Orphan Receptor Element (RORE) (AID 2282959); conditions: HepG2 Attagene cis-factorial RORE reporter, mRNA; actives raise or lower the signal
Summary of the method: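 Endogenous factor activity at a cis response element is read as reporter transcript levels in HepG2 cells, 24 h post-dose. Transcripts are quantified by RT-PCR with capillary electrophoresis, and data fitted in both directions against DMSO.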

[7] = ATG_TAL_CIS: Attagene CIS-FACTORIAL HepG2 Assay for human TAL Basal Promoter (AID 2282966); conditions: HepG2 Attagene cis-factorial TAL promoter reporter; actives raise or lower the signal;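 note: background control endpoint measuring basal TAL promoter reporter mRNA not a specific factor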
Summary of the method: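 Fluorescence of labelled reporter cDNA fragments, resolved by capillary electrophoresis, gave the readout. Human HepG2 liver cells carried transiently transfected cis-element reporter units and were treated for 24 hours; activity was fitted bidirectionally against DMSO.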

[8] = ATG_TGFb_CIS: Attagene CIS-FACTORIAL HepG2 Assay for human Transforming Growth Factor (TGF) (AID 2282967); conditions: HepG2 Attagene CIS TGFb reporter, mRNA transcription; actives raise or lower the signal
Summary of the method: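 Transcript-level reporter readout: HepG2 transfectants, 24 h exposure, RNA to cDNA, reporter-specific PCR, fluorescent primer extension, capillary sizing against ROX standards. Gain- or loss-of-signal relative to DMSO.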

[9] = ATG_VDRE_CIS: Attagene CIS-FACTORIAL HepG2 Assay for human Vitamin D Receptor Element (VDRE) (AID 2282968); conditions: HepG2 VDRE cis-reporter transcription, actives raise or lower the signal
Summary of the method: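 In transiently transfected HepG2 liver cells, gain or loss of reporter mRNA after 24 h exposure is scored relative to DMSO, using fluorescence detection by capillary electrophoresis of RT-PCR products.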

[10] = target: X-box-binding protein 1 (Homo sapiens) (UniProt P17861); experiment: ATG_Xbp1_CIS: Attagene CIS-FACTORIAL HepG2 Assay for human X-box Binding Protein 1 (XBP1) (AID 2282972); conditions: HepG2 XBP1 cis-element reporter, Attagene multiplex; actives raise or lower the signal
Summary of the method: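 Fluorescence-labelled cDNA fragments from reporter transcripts, separated by capillary electrophoresis, give the signal. Source: HepG2 cells transfected with promoter-driven reporter units, harvested 24 h post-dose. DMSO served as reference for bidirectional curve fitting.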

[11] = ATG_M_32_TRANS: Attagene TRANS-FACTORIAL HepG2 Assay for M32 Transcription Factor (Internal Marker) (AID 2282984; active = hit-call score of the fitted dose curve at least 0.9, where 1 is the maximum;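 note: transcript level of a background control reporter unit measured by RT-PCR and capillary electrophoresis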); conditions: HepG2 Attagene TRANS M32 internal marker reporter
Summary of the method: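 Using transiently transfected HepG2 cells exposed to test chemicals for 24 h, reporter transcripts are converted to labelled cDNA fragments and quantified by capillary electrophoresis. DMSO defines the activity baseline.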

[12] = ATG_NFI_CIS: Attagene CIS-FACTORIAL HepG2 Assay for human Nuclear Factor I (NFI) (AID 2282989); conditions: HepG2 cis-regulatory reporter, NFI response element transcription; actives raise or lower the signal
Summary of the method: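 After transient transfection of HepG2 with cis-promoter reporter constructs and 24 h dosing, RNA is reverse-transcribed, amplified, 6-FAM end-labelled and HpaI-digested before capillary analysis. Bidirectional curve fitting against DMSO.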

[13] = target: Myc proto-oncogene protein (Homo sapiens) (UniProt P01106); experiment: ATG_Myc_CIS: Attagene CIS-FACTORIAL HepG2 Assay for human Myelocytomatosis (Myc) Proto-Oncogene Transcription Factor (AID 2282990); conditions: HepG2, Attagene cis-reporter transcription factor activity; actives raise or lower the signal
Summary of the method: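 Cells of the HepG2 human liver line bear multiple cis-driven reporter transcription units. Reporter mRNA after 24 h exposure is reverse-transcribed, amplified, labelled and resolved by capillary electrophoresis, with gain- or loss-of-signal fitting relative to DMSO.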

[14] = ATG_NF_kB_CIS: Attagene CIS-FACTORIAL HepG2 Assay for human Nuclear Factor Kappa B (NF-kB) (AID 2282991); conditions: HepG2 Attagene cis-factorial NF-kB reporter mRNA; actives raise or lower the signal
Summary of the method: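 Measures mRNA induction of an NF-kB-responsive cis-element reporter in HepG2 cells transfected with multiple reporter units, sampled 24 h post-dosing; quantified by fluorescence after RT-PCR and capillary electrophoresis, fitted for activation or inhibition against DMSO.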

[15] = ATG_NRF2_ARE_CIS: Attagene CIS-FACTORIAL HepG2 Assay for human Nuclear Factor Erythroid 2 Related Factor 2 (NFR2) response to Antioxidant Response Elements (ARE) (AID 2282992); conditions: HepG2 Attagene ARE/NRF2 reporter, transcription factor activity; actives raise or lower the signal
Summary of the method: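 Multiplexed reporter mRNA profiling in HepG2 after a 24 h chemical exposure. Curves fitted in both directions relative to DMSO negative control.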

[16] = ATG_Oct_MLP_CIS: Attagene CIS-FACTORIAL HepG2 Assay for human Octamer-Binding Transcription Factor (Oct) (AID 2282993); conditions: HepG2 Attagene cis-factorial Oct reporter, mRNA; actives raise or lower the signal
Summary of the method: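 Cells of the HepG2 line express promoter-controlled reporter sequences whose mRNA levels, after 24 h treatment, are measured by RT-PCR and capillary electrophoresis. Increases and decreases are scored relative to DMSO.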

[17] = target: Cellular tumor antigen p53 (Homo sapiens) (UniProt P04637); experiment: ATG_p53_CIS: Attagene CIS-FACTORIAL HepG2 Assay for human p53 Transcription Factor (AID 2282994); conditions: HepG2 p53 cis-element reporter, Attagene mRNA; actives raise or lower the signal
Summary of the method: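 Multiplexed reporter mRNA assay in human HepG2 liver cells; cis-regulated units report endogenous factor activity. Values come from bidirectional curve fitting against DMSO negative control after 24 h treatment.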

[18] = target: Peroxisome proliferator-activated receptor gamma (Homo sapiens) (UniProt P37231); experiment: ATG_PPARg_TRANS: Attagene TRANS-FACTORIAL HepG2 Assay for human Peroxisome Proliferator-activated Receptor-gamma (PPARg) (AID 2283007; active = hit-call score of the fitted dose curve at least 0.9, where 1 is the maximum)
Summary of the method: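 Gain-of-signal endpoint relative to DMSO, derived from reporter mRNA levels quantified by RT-PCR and capillary electrophoresis. Cells were HepG2 transiently expressing a chimeric NR-Gal4 construct with GAL4-UAS reporters, exposed to chemicals for 24 h.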

[19] = target: Nuclear receptor subfamily 1 group I member 2 (Homo sapiens) (UniProt O75469); experiment: ATG_PXR_TRANS: Attagene TRANS-FACTORIAL HepG2 Assay for human Pregnane X Receptor (PXR) (AID 2283008; active = hit-call score of the fitted dose curve at least 0.9, where 1 is the maximum)
Summary of the method: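 Measures mRNA induction of a GAL4-UAS-driven reporter in human HepG2 cells transiently expressing PXR fused to Gal4, following 24 h treatment. DMSO served as negative control and baseline.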

[20] = ATG_XTT_Cytotoxicity: Cytotoxicity Assessment in the Attagene TRANS-FACTORIAL HepG2 Assay (AID 2283584; active = hit-call score of the fitted dose curve at least 0.9, where 1 is the maximum;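 for AC50: cells exposed to compound for 24 h before reading; active means loss of viability signal versus DMSO baseline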)
Summary of the method: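 Cells: human HepG2, transiently transfected with MRTU reporter constructs. Exposure 24 h. Readout: XTT, cell number. Baseline/neg ctrl DMSO; loss-of-signal scored.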

Measured: AC50

Sequence of Peroxisome proliferator-activated receptor gamma (Homo sapiens) (P37231 whole entry, looked up, the tested form may be a part): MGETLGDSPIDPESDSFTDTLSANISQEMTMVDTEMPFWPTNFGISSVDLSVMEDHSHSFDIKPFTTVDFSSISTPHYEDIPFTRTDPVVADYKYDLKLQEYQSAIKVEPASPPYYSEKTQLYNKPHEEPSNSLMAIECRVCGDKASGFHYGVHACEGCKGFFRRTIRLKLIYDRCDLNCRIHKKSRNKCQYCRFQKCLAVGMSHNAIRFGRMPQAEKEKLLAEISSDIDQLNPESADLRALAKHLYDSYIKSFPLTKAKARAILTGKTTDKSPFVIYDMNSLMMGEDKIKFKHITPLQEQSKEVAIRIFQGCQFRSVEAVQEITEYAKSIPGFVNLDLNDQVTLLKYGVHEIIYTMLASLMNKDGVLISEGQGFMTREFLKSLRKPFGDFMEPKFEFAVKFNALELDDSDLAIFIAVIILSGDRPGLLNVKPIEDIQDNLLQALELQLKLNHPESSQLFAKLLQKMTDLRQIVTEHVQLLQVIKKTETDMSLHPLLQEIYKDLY
Sequence of Nuclear receptor subfamily 1 group I member 2 (Homo sapiens) (O75469 whole entry, looked up, the tested form may be a part): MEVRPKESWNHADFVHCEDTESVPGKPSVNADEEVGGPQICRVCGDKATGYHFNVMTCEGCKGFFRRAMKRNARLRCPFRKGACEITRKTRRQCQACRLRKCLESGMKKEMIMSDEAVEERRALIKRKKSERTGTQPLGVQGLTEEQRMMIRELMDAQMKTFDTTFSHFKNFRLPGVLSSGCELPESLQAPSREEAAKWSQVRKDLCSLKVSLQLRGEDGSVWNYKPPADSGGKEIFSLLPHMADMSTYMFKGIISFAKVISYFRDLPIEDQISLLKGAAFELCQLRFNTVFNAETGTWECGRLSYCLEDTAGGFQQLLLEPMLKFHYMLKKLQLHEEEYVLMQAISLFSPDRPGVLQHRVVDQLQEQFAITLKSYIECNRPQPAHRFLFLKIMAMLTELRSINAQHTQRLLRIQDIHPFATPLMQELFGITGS
Sequence of Paired box protein Pax-6 (Homo sapiens) (P26367 whole entry, looked up): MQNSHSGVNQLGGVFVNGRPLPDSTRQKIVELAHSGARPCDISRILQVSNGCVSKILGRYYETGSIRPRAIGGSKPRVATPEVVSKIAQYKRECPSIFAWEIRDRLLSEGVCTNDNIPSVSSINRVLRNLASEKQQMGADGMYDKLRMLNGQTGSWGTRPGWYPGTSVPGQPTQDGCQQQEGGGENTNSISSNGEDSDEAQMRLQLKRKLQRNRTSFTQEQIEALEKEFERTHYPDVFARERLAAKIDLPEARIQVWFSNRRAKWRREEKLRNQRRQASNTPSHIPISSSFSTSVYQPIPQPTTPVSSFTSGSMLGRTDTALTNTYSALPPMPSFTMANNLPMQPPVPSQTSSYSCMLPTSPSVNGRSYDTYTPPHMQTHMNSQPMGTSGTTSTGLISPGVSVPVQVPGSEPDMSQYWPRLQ
Sequence of Aryl hydrocarbon receptor (Homo sapiens) (P35869 whole entry, looked up): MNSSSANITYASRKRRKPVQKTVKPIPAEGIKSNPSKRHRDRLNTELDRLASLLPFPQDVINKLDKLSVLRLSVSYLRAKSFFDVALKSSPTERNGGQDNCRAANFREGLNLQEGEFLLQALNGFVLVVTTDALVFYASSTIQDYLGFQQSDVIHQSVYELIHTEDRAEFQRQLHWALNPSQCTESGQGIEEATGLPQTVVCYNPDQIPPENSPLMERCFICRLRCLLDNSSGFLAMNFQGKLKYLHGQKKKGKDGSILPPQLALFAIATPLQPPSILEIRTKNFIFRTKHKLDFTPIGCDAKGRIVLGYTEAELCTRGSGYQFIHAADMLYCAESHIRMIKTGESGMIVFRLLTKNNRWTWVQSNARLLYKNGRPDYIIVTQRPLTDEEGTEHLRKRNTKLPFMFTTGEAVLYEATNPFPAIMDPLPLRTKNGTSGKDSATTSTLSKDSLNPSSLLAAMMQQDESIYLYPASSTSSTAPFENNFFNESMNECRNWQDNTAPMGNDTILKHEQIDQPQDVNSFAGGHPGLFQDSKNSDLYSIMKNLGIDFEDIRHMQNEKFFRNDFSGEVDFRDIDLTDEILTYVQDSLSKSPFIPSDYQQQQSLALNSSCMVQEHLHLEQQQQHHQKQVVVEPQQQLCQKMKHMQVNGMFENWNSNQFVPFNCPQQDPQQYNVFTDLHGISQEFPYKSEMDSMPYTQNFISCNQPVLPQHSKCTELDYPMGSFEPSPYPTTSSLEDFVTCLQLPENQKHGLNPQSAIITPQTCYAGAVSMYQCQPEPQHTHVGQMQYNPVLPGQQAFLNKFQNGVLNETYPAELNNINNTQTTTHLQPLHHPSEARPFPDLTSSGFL
Sequence of Cellular tumor antigen p53 (Homo sapiens) (P04637 whole entry, looked up): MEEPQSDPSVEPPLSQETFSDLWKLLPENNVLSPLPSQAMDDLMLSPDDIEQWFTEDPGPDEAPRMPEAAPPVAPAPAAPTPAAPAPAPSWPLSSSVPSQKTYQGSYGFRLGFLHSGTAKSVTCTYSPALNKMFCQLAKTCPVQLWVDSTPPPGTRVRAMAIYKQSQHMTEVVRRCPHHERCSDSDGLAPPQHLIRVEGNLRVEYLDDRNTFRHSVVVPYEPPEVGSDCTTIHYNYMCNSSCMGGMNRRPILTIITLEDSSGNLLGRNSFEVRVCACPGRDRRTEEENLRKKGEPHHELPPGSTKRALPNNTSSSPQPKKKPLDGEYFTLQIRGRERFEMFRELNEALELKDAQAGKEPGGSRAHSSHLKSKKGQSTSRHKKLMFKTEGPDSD
Sequence of X-box-binding protein 1 (Homo sapiens) (P17861 whole entry, looked up, the tested form may be a part): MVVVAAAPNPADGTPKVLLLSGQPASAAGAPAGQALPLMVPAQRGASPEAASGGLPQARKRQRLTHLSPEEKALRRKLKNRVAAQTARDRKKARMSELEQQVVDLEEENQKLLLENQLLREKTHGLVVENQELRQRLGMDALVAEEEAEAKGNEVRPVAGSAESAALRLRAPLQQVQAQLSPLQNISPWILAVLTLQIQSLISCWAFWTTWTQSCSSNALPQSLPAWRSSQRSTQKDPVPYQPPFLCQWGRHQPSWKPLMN
Sequence of Myc proto-oncogene protein (Homo sapiens) (P01106 whole entry, looked up): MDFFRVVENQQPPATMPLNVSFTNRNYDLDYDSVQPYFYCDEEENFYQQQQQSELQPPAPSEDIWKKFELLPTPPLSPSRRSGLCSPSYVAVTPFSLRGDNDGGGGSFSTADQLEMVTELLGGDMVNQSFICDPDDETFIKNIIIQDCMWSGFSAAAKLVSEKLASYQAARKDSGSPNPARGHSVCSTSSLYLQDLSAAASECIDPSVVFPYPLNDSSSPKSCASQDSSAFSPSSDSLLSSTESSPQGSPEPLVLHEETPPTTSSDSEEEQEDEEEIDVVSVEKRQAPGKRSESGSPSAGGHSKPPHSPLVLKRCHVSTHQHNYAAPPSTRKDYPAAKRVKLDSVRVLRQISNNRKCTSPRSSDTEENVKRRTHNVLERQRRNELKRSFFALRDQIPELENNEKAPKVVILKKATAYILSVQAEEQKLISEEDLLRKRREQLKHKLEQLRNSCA

Oc1cc(Cl)ccc1Cl
inactive: all assays above

C=CC(=O)OC
not listed: [18] | [19]
inactive: all other assays above

N#Cc1cccc(C#N)c1
not listed: [8]
inactive: all other assays above

CCC(Br)(CC)C(=O)NC(N)=O
not listed: [8] | [11] | [18]
inactive: all other assays above

Cc1ncc(C[n+]2csc(CCO)c2C)c(N)n1
not listed: [5] | [11] | [19] | [20]
inactive: all other assays above

c1ccc(P(c2ccccc2)c2ccccc2)cc1
active: [15] 21.5 µM | [19] 6.89 µM
not listed: [4] | [20]
inactive: all other assays above

O=C(NC(=O)c1c(F)cccc1F)Nc1ccc(Oc2ccc(C(F)(F)F)cc2Cl)cc1F
active: [1] 8.23 µM | [15] 34.5 µM | [18] 3.59 µM
not listed: [11]
inactive: all other assays above

O=C(O)CCCc1ccc(N(CCCl)CCCl)cc1
active: [17] 54.7 µM
not listed: [6] | [18]
inactive: all other assays above

C=CCc1ccc(OC(=O)Cc2ccccc2)c(OC)c1
active: [9] 27.5 µM | [14] 114 µM | [15] 11 µM | [18] 19 µM | [19] 11.8 µM
not listed: [4] | [5]
inactive: all other assays above

CN1C(=O)CCS(=O)(=O)C1c1ccc(Cl)cc1 (stereo unspecified)
not listed: [8] | [17] | [18]
inactive: all other assays above

CCCCCCC1CCOC1=O (stereo unspecified)
not listed: [8]
inactive: all other assays above

CC(C)(O)C#N
not listed: [14]
inactive: all other assays above

C=COCCCl
not listed: [4] | [8] | [18] | [19]
inactive: all other assays above

Cc1ccc(N(SC(F)(Cl)Cl)S(=O)(=O)N(C)C)cc1
active: [4] 11.1 µM | [5] 17.9 µM | [9] 14.4 µM | [10] 17 µM | [12] 17.3 µM | [13] 20.3 µM | [15] 13.9 µM | [16] 17.7 µM | [20] 38.7 µM
not listed: [6]
inactive: all other assays above

CN1C[C@H](C(=O)N[C@]2(C)O[C@@]3(O)[C@@H]4CCCN4C(=O)[C@H](Cc4ccccc4)N3C2=O)C=C2c3cccc4[nH]cc(c34)C[C@H]21
active: [2] 23.1 µM | [9] 0.966 µM | [15] 27 µM | [19] 0.534 µM
not listed: [8] | [18]
inactive: all other assays above
